Data taken from the antibiotic and cytotoxicity screens of Wong et al. (2023).
Screen size: about 39,000 compounds; about 3,300 (8.5%) were called active. The full list was thinned out, with actives kept by preference.

test system: HepG2; test: cytotoxicity call (relative viability < 0.9); conditions: 10 µM

Q: How did the cytotoxicity call turn out when `NC(=O)CC[C@H](N)C(=O)O` was run?
A: inactive

Q: For `C[C@H](CO)N1C[C@H](C)[C@H](CN(C)Cc2ccc3c(c2)OCO3)OCCCC[C@H](C)Oc2ccc(NC(=O)C3CCCCC3)cc2C1=O`, which cytotoxicity call is on record?
A: inactive

Q: Which cytotoxicity call does the source give for `C[C@@H]1CCCCO[C@@H](CN(C)CC2CC2)[C@@H](C)CN([C@H](C)CO)C(=O)c2cc(NS(C)(=O)=O)ccc2O1` here?
A: inactive

Q: `Cc1noc(C)c1S(=O)(=O)N(C)C[C@@H]1OCc2cn(nn2)CCCC(=O)N([C@@H](C)CO)C[C@H]1C` was tested. Which cytotoxicity call did it give?
A: inactive

Q: With `C[C@H]1CCCCO[C@H](CN(C)CC2CCCCC2)[C@@H](C)CN([C@@H](C)CO)C(=O)c2cc(NC(=O)C3CCCCC3)ccc2O1` as the molecule, how does the cytotoxicity call read?
A: active

Q: `CCCC(=O)Nc1ccc2c(c1)C(=O)N(C)C[C@@H](OC)[C@@H](C)CN(Cc1ccc(-c3ccccn3)cc1)[C@H](C)CO2` was tested. Which cytotoxicity call did it give?
A: inactive

Q: With `O=c1[nH]cc(N2CCCCC2)c(=O)[nH]1` as the molecule, how does the cytotoxicity call read?
A: inactive

Q: Which cytotoxicity call does the source give for `C[C@@H]1CN(S(=O)(=O)N2CCN(C(=O)c3[nH]nc4ccccc34)CC2)C[C@H](C)O1` here?
A: inactive

Q: `COc1ccc(NC(=O)Nc2cccc3c2O[C@H](CN(C)Cc2ccc(C(F)(F)F)cc2)[C@H](C)CN([C@@H](C)CO)C3=O)cc1` was tested. Which cytotoxicity call did it give?
A: inactive

Q: With `C[C@H](CO)N1C[C@H](C)[C@@H](CN(C)S(=O)(=O)c2ccccc2)Oc2ccc(NS(=O)(=O)c3cn(C)cn3)cc2C1=O` as the molecule, how does the cytotoxicity call read?
A: inactive

Q: Which cytotoxicity call does the source give for `CCOC(=O)Cc1c(C)[nH]c(=O)[nH]c1=O` here?
A: inactive

Q: With `C[C@@H]1CN([C@@H](C)CO)C(=O)Cc2cc(NS(=O)(=O)c3ccccc3)ccc2O[C@H]1CN(C)S(=O)(=O)c1cn(C)cn1` as the molecule, how does the cytotoxicity call read?
A: inactive

Q: For `C[C@@H]1CCCCO[C@H](CN(C)C(=O)Nc2ccc(C(F)(F)F)cc2)[C@@H](C)CN([C@@H](C)CO)C(=O)c2cc(NC(=O)Nc3cccc4ccccc34)ccc2O1`, which cytotoxicity call is on record?
A: inactive

Q: `Cc1ccc(S(=O)(=O)Nc2ccc3c(c2)C(=O)N([C@@H](C)CO)C[C@@H](C)[C@@H](CN(C)Cc2ccc(Cl)c(Cl)c2)O3)cc1` was tested. Which cytotoxicity call did it give?
A: active

Q: For `C[C@H]1CN([C@@H](C)CO)S(=O)(=O)c2ccc(C#Cc3cccnc3)cc2O[C@H]1CN(C)C(=O)Nc1ccc2c(c1)OCO2`, which cytotoxicity call is on record?
A: inactive

Q: How did the cytotoxicity call turn out when `C[C@@H]1CCCCO[C@@H](CN(C)Cc2ccc(C(=O)Nc3ccccc3N)cc2)[C@@H](C)CN([C@H](C)CO)C(=O)c2cc(NC(=O)c3ccccc3)ccc2O1` was run?
A: active

Q: How did the cytotoxicity call turn out when `C[C@H](CO)N1C[C@H](C)[C@@H](CN(C)C(=O)NC2CCCCC2)Oc2ccc(NC(=O)Cn3cnnn3)cc2C1=O` was run?
A: inactive

Q: Which cytotoxicity call does the source give for `C[C@@H]1CCCCO[C@@H](CN(C)S(=O)(=O)c2ccc(Cl)cc2)[C@@H](C)CN([C@@H](C)CO)C(=O)c2cc(NC(=O)NC3CCCCC3)ccc2O1` here?
A: active

Q: Which cytotoxicity call does the source give for `CC(C)NCC(O)c1ccc(NS(C)(=O)=O)cc1.Cl` (stereo unspecified) here?
A: inactive

Q: For `O=C(C[C@H]1C[C@@H]2c3cc(NC(=O)NC4CCCC4)ccc3O[C@@H]2[C@@H](CO)O1)NCc1ccc2c(c1)OCO2`, which cytotoxicity call is on record?
A: inactive

Q: How did the cytotoxicity call turn out when `C[C@H](CO)N1C[C@H](C)[C@@H](CN(C)C(=O)c2cnccn2)Oc2ncc(-c3cccc(C#N)c3)cc2C1=O` was run?
A: inactive

Q: Which cytotoxicity call does the source give for `C[C@H]1CCCCO[C@@H](CN(C)C(=O)Nc2ccccc2)[C@@H](C)CN([C@@H](C)CO)C(=O)c2cc(NS(=O)(=O)c3cccs3)ccc2O1` here?
A: inactive

Q: How did the cytotoxicity call turn out when `CO[C@@H]1CN(C)C(=O)c2cc(NS(C)(=O)=O)ccc2OC[C@@H](C)N(C(=O)c2ccc3c(c2)OCO3)C[C@@H]1C` was run?
A: inactive

Q: For `C[C@@H]1CCCCO[C@@H](CN(C)C(=O)Nc2ccc3c(c2)OCO3)[C@H](C)CN([C@H](C)CO)C(=O)c2cc(NC(=O)NC3CCCCC3)ccc2O1`, which cytotoxicity call is on record?
A: inactive

Q: For `NC(Cc1cc(I)c(Oc2ccc(O)c(I)c2)c(I)c1)C(=O)[O-].[Na+]` [LIOTHYRONINE (L- isomer) SODIUM ], which cytotoxicity call is on record?
A: active

Q: Which cytotoxicity call does the source give for `Cc1noc(C)c1S(=O)(=O)Nc1ccc2c(c1)CC(=O)N([C@H](C)CO)C[C@@H](C)[C@@H](CN(C)S(=O)(=O)c1ccc(Cl)cc1)O2` here?
A: inactive

Q: How did the cytotoxicity call turn out when `Cc1nc(S(=O)(=O)N[C@H]2CCS(=O)(=O)C2)cn1C` was run?
A: active

Q: How did the cytotoxicity call turn out when `C[C@@H]1CCCCO[C@H](CN(C)CC2CCCCC2)[C@H](C)CN([C@H](C)CO)C(=O)c2cc(NC(=O)Nc3ccc(C(F)(F)F)cc3)ccc2O1` was run?
A: active

Q: `CN1CCN(C(=O)C[C@H]2CC[C@H]3[C@@H](COC[C@H](O)CN3Cc3ccc(Oc4ccccc4)cc3)O2)CC1` was tested. Which cytotoxicity call did it give?
A: inactive

Q: With `C[C@H]1CN([C@@H](C)CO)C(=O)Cc2cc(NS(=O)(=O)c3ccc(Cl)cc3)ccc2O[C@@H]1CN(C)Cc1ccc(-c2ccccc2)cc1` as the molecule, how does the cytotoxicity call read?
A: inactive

Q: How did the cytotoxicity call turn out when `C[C@@H]1CCCCO[C@@H](CN(C)C(=O)C2CCCCC2)[C@H](C)CN([C@H](C)CO)C(=O)c2cc(NC(=O)c3ccccc3)ccc2O1` was run?
A: inactive

Q: Which cytotoxicity call does the source give for `C[C@@H]1CN([C@H](C)CO)C(=O)c2cc(NC(=O)C3CCCCC3)ccc2O[C@@H](C)CCCCO[C@@H]1CN(C)C(=O)c1ccncc1` here?
A: inactive

Q: `COc1ccc(N(C(=O)CCl)[C@@H](C(=O)NCCc2ccccc2)c2ccc(Cl)s2)cc1Cl` was tested. Which cytotoxicity call did it give?
A: active

Q: For `O=C(C[C@H]1C[C@H]2c3cc(NC(=O)c4ccc5c(c4)OCO5)ccc3O[C@H]2[C@H](CO)O1)NCCN1CCCCC1`, which cytotoxicity call is on record?
A: inactive

Q: `C[C@@H]1CCCCO[C@H](CN(C)Cc2ccncc2)[C@H](C)CN([C@@H](C)CO)C(=O)c2cc(NC(=O)Nc3ccc4c(c3)OCO4)ccc2O1` was tested. Which cytotoxicity call did it give?
A: inactive

Q: `CN(C)CCC=C1c2ccccc2COc2ccc(CC(=O)O)cc21.Cl` was tested. Which cytotoxicity call did it give?
A: inactive

Q: Which cytotoxicity call does the source give for `O=C(N[C@@H]1CC[C@H](CCNS(=O)(=O)c2ccccc2)O[C@@H]1CO)c1cnccn1` here?
A: inactive

Q: With `C[C@@H]1CN([C@H](C)CO)C(=O)c2cc(C#Cc3ccccc3F)cnc2O[C@H]1CN(C)C(=O)Cc1ccncc1` as the molecule, how does the cytotoxicity call read?
A: inactive

Q: How did the cytotoxicity call turn out when `O=C(O)[C@H]1CCCC[C@@H]1C(=O)N1CCOCC1` was run?
A: inactive

Q: For `C[C@@H]1CN([C@H](C)CO)C(=O)c2cc(-c3cccc(C(=O)N(C)C)c3)cnc2O[C@H]1CN(C)S(=O)(=O)c1ccc(F)cc1`, which cytotoxicity call is on record?
A: inactive
